Measurements reported in PubChem BioAssay (NCI).
Compounds without any hit were thinned out: in the full panel of roughly 83,000, 20% have a hit.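 How to read the values: 0–100, growth inhibition (40 = 60% inhibited); 0, no net growth; -100 to 0, cell death (-40 = 40% of starting cells died; -100 = all dead).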 A number with no mark means an inactive call. The source made the active and inactive calls. The calls were made as follows: active = growth percent below 10; inactive = the rest.

Tests used:
Test in all cases: NCI-60 one-dose screen, 48 h (100 = growth as untreated, 0 = no growth, -100 = all killed)
Conditions in all cases: 10 µM unless noted
[1] = tested on: HCT-15 colon
[2] = tested on: HT29 colon
[3] = tested on: SNB-75 CNS
[4] = tested on: U251 CNS
[5] = tested on: PC-3 prostate
[6] = tested on: SK-MEL-5 melanoma
[7] = tested on: UACC-62 melanoma
[8] = tested on: LOX IMVI melanoma
[9] = tested on: SK-MEL-28 melanoma
[10] = tested on: SK-MEL-2 melanoma
[11] = tested on: EKVX NSCLC
[12] = tested on: SN12C renal
[13] = tested on: UO-31 renal
[14] = tested on: TK-10 renal
[15] = tested on: ACHN renal
[16] = tested on: CAKI-1 renal
[17] = tested on: A498 renal
[18] = tested on: CCRF-CEM leukemia
[19] = tested on: MOLT-4 leukemia
[20] = tested on: SNB-19 CNS

| SMILES | growth [1] | growth [2] | growth [3] | growth [4] | growth [5] | growth [6] | growth [7] | growth [8] | growth [9] | growth [10] | growth [11] | growth [12] | growth [13] | growth [14] | growth [15] | growth [16] | growth [17] | growth [18] | growth [19] | growth [20] |
| --- | --- | --- | --- | --- | --- | --- | --- | --- | --- | --- | --- | --- | --- | --- | --- | --- | --- | --- | --- | --- |
| CCOC(=O)Nc1ccc2c(c1)/C(=N\NC(=S)NC)c1ccccc1-2 | 66.7% | 88% | 96.2% | 62% | 81.8% | 73.5% | 71.9% | 67.1% | 82.7% | 101% | 79.7% | 73.8% | 104% | 76.7% | 83.7% | 81.4% | 33.6% | 61.8% | 87.4% | – |
| CCCn1ccnc1C(O)c1ccc(OCc2ccccc2)c(OC)c1 (configuration not stated) | 93.5% | 103% | 71.2% | 86.8% | 82.7% | 93.5% | 87.3% | 94.4% | 103% | 91.3% | 89.3% | 92.3% | 63.7% | 77.8% | 93.6% | 74.8% | 102% | 94% | 98.5% | – |
| C[C@]12CCc3nc(Nc4ccccc4)sc3C1=CC[C@@H]1[C@@H]2CC[C@]2(C)/C(=N/NC(N)=S)CC[C@@H]12 | -11.6% (active) | 5.72% (active) | 35.3% | 37.3% | 26.6% | 38.1% | 42.6% | 69.6% | 63.6% | 66.9% | 78.2% | 49.2% | 60% | 38.3% | 31.6% | 49.6% | 48% | 18.7% | 8.01% (active) | – |
| CCCCCCCCCCCCNC(=S)N/N=C/c1ccccc1O | 56.9% | 36.6% | 81.1% | 78.4% | 69.5% | 88.8% | 77.7% | 60.5% | 93.3% | 80.8% | 89.1% | 69.4% | 37.6% | 128% | – | 65.4% | 94.3% | 46.1% | 52.4% | – |
| C=C(CC(=O)OC)C(C)=O | 117% | 119% | 110% | 116% | 109% | 107% | 95.4% | 110% | – | 118% | 99% | 100% | 88.2% | 107% | 109% | 101% | 95.1% | 118% | 95.2% | – |
| O=C(Nc1cc(-c2cccnc2)nc(NCCCN2CCOCC2)n1)c1cc(Br)cc(C(F)(F)F)c1 | 6.87% (active) | 8.99% (active) | 72.1% | 33.1% | 57.7% | 3.78% (active) | -6.13% (active) | -16.8% (active) | -49.8% (active) | 81.3% | 77.4% | 67.2% | 42% | 65.4% | 75.6% | 61.8% | 53.7% | 42.8% | 45.1% | – |
| COC(=O)C(=Cc1ccccc1[N+](=O)[O-])C(=O)OC | 19.8% | 21.3% | – | 23.7% | 40.4% | 49.1% | 19.6% | 10.7% | 36.4% | 73.5% | 51.4% | 51.1% | 31.2% | 14.7% | 48.7% | 31.2% | 69.1% | -1.09% (active) | 4.68% (active) | 88.9% |
| Cc1ccc(-c2cc(-c3ccc(C)cc3)nc(NCCNc3ccnc4cc(Cl)ccc34)n2)cc1 | -84.9% (active) | -36% (active) | – | -84.4% (active) | -22.8% (active) | -93.1% (active) | -79.9% (active) | -92.3% (active) | -83.6% (active) | -72.6% (active) | 24.6% | -88.3% (active) | -68.5% (active) | -49.2% (active) | -87.5% (active) | -47.8% (active) | 68.4% | 2.06% (active) | -29.6% (active) | 16.8% |
| Cc1cc(C)c(O)c(CNCCCCCCNCc2cc(C)cc(C)c2O)c1 | -53.2% (active) | -6.14% (active) | – | -59.2% (active) | 34.7% | -91.8% (active) | – | -85% (active) | -82.6% (active) | -61.8% (active) | 47.9% | 29.8% | -60.3% (active) | -28% (active) | -42.3% (active) | 26.2% | 21.4% | -19.9% (active) | -28.1% (active) | -46.1% (active) |
| COc1ccc(NC(=O)Nc2ccc(-c3cccnc3)cc2N2CCC(CO)CC2)cc1 | 43.7% | 9.77% (active) | – | 33% | 83.7% | -38.3% (active) | – | 71.9% | 18.7% | 73.6% | 60% | 70.9% | 97.8% | 47.1% | – | 64.1% | 9.13% (active) | 95.4% | 93.2% | 49.3% |
| CC1Cc2c(Cl)ncnc2N(C)c2ccccc21 (configuration not stated) | 12.6% | -24.1% (active) | – | 19.6% | 16.3% | -75.1% (active) | – | -43.6% (active) | 20.9% | -28.2% (active) | 21.7% | 15.8% | 10.4% | 15.1% | 26% | 19.3% | -18.4% (active) | 34.2% | 8.61% (active) | 28.4% |
| Nc1ccc(Cl)c([N+](=O)[O-])c1 | 87.8% | 106% | – | 99.1% | 88.3% | 97.6% | 80.1% | 66.9% | – | 97.4% | 92% | 105% | 101% | 103% | 87% | 78.8% | 89.5% | 94% | 106% | 108% |
| O=C1COCCN1c1ccc(NCc2cn(Cc3cccc4ccccc34)c3ccccc23)cc1 | 74% | 97.7% | – | 74.5% | 79.4% | 82.1% | 41.7% | 91% | 92.6% | 93.4% | 96.6% | 92.6% | 58% | 44.4% | 91.4% | 7.53% (active) | -39.1% (active) | 96.9% | – | 97.9% |
| CCc1ccc(NC(=O)N[C@@H](Cc2cc(F)cc(F)c2)C(=O)N[C@@H]2C(=O)N3C[C@H](O)C[C@H]3C(=O)N3CCOC[C@H]3C(=O)N[C@@H](C)C(=O)N3C[C@H](C)C[C@H]3C(=O)O[C@H]2C)cc1 | 108% | 31.2% | – | 24.8% | 14.4% | 85% | 29.7% | 41.6% | 39.7% | 29% | 79% | 24.3% | 78.7% | 95.8% | 103% | 84.4% | 38.6% | 50.9% | 43.3% | 20.2% |
| CC(=O)CC(=O)SC1=NCCS1 | 100% | 105% | – | 102% | 89.9% | 112% | 115% | 97.7% | 115% | 131% | 111% | 108% | 98.9% | 110% | 108% | 97.2% | 121% | 87.2% | 98.8% | 107% |
